Reference: PubChem BioAssay AID504381 (The Scripps Research Institute Molecular Screening Center, 2011)
A number with no mark means an inactive call. No rule for the calls is given here.

Test system: BZP Rat Brain Site
Assay: radioligand displacement at receptors and transporters – biochemical, PDSP panel, Set 2, late-stage follow-up (AID 504381)
Details: PDSP radioligand binding panel, at 10 µM, active compounds read high

CC(=O)c1ccc2c(c1)Nc1ccccc1S2
inhibition: 11.4%
